Screen size: about 310,000 compounds; about 2,200 (0.71%) showed an effect of 50% or more. Effects have a minus sign here. The sample holds strong results, similar compounds and a random draw of the others, so the mix is not that of the screen.

The target of this experiment is human ether-à-go-go-related gene (hERG) potassium channel (human, UniProt Q12809). The experiment is described as follows: primary screen, population patch clamp on CHO cells stably expressing hERG; higher = less effect of the substance.
Chain of human ether-à-go-go-related gene (hERG) potassium channel (Q12809 whole entry, looked up): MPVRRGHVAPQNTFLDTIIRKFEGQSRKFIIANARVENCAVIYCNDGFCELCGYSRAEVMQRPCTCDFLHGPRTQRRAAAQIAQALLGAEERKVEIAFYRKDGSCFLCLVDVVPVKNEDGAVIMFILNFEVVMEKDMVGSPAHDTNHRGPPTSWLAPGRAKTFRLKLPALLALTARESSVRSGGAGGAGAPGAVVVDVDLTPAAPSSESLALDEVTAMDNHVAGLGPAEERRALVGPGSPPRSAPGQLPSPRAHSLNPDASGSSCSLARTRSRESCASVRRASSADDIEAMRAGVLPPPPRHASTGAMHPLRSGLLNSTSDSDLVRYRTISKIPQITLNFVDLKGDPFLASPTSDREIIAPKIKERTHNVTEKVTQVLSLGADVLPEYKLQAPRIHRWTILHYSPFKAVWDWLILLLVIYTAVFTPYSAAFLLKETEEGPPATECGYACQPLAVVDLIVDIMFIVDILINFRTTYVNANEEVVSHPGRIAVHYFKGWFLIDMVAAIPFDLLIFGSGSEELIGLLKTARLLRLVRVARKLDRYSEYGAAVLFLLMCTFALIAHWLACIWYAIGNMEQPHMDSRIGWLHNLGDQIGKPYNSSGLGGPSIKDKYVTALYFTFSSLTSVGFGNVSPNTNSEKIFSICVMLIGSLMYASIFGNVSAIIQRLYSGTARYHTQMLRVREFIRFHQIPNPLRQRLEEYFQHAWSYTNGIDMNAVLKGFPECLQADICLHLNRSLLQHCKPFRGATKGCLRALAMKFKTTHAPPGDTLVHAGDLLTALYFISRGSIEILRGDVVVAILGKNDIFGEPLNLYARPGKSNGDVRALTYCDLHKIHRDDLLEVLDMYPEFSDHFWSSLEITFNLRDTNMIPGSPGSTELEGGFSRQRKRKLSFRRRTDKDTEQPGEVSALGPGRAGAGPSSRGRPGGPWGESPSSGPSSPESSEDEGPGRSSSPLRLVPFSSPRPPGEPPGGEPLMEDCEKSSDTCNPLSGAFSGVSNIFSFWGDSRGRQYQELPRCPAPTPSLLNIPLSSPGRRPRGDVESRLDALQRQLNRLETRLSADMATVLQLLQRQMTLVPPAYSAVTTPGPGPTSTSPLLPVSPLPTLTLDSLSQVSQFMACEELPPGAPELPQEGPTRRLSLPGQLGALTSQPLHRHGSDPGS
With `COc1ccc(NC(=O)Cn2nnc(-c3ccccc3F)n2)cc1`, the “hERG current change (%, negative = inhibition) at 1uM” value is reported as 8.09%.
With `COC(=O)c1sccc1NC(=O)Nc1cccc(F)c1`, the “hERG current change (%, negative = inhibition) at 1uM” value was 9.69%.
Consider `COc1ccc(Oc2nc(SC)nc3ccccc23)cc1`, for which the “hERG current change (%, negative = inhibition) at 1uM” value came to 2.03%.
Consider `CCOc1ccccc1NC(=O)C(OC(=O)c1ccccc1O)c1ccccc1` (centres unmarked), for which the “hERG current change (%, negative = inhibition) at 1uM” value was -2.03%.
Turning to `CN1CCN(CC(=O)Nc2c(C(=O)C3CC3)oc3ccccc23)CC1`, the “hERG current change (%, negative = inhibition) at 1uM” value was -16.9%.
In the case of `Cc1ccc(N2C(=O)C(CN3CCOCC3)C2c2ccccc2)cc1` (centres unmarked) it was -1.12%.
Take `COc1ccc(CN2CCC(n3nccc3NC(=O)CCCc3ccccc3)CC2)cc1C`: the “hERG current change (%, negative = inhibition) at 1uM” value is recorded as -67.3%.
With `CCCCN1C(=O)NC(=O)/C(=C/c2cnc(SC)nc2)C1=O`, the “hERG current change (%, negative = inhibition) at 1uM” value came to 7.6%.
Consider `O=C(NCCCN1CCOCC1)C1(c2ccccc2)CCOCC1`, for which the “hERG current change (%, negative = inhibition) at 1uM” value turned out to be 19.2%.
With `OCC1(Cc2ccccc2)CCN(C2CCN(c3ccccc3F)CC2)CC1`, the “hERG current change (%, negative = inhibition) at 1uM” value is listed as -38.5%.
For `Cc1cccc(S(=O)(=O)Nc2ccc(-c3ccc4nncn4n3)cc2)c1`, the “hERG current change (%, negative = inhibition) at 1uM” value is -85.6%.
As for `COc1ccc(OCC(=O)N2CCN(C(=O)c3ccc([N+](=O)[O-])cc3)CC2)cc1`, the “hERG current change (%, negative = inhibition) at 1uM” value is reported as -43.2%.
In the case of `CCOC(=O)c1[nH]c2ccc(Br)cc2c1NC(=O)CCN1CCCC(C)C1` (centres unmarked), the “hERG current change (%, negative = inhibition) at 1uM” value is reported as -66.8%.
On to `CCC(=O)c1ccccc1OCCN1CCN(Cc2ccccc2)CC1.O=C(O)C(=O)O`, for which the “hERG current change (%, negative = inhibition) at 1uM” value is -21.9%.
As for `COc1cc(CCC(=O)N2CCN(c3ccc([N+](=O)[O-])cc3)CC2)cc(OC)c1OC`, the “hERG current change (%, negative = inhibition) at 1uM” value is given as -83.6%.
The value for `CC(=O)CC(c1ccccc1)c1c(O)c2ccccc2oc1=O.[Na]` (centres unmarked) was 15.2%; that for `COc1ccc(NC(=O)NCCCCc2ccccc2)cc1` was 6.14%; that for `O=C(NCCCn1ccnc1)/C(=C\c1ccccc1F)NC(=O)c1ccccc1` was -42.5%.
For the molecule `COC(=O)c1sc(S(=O)(=O)N2CCC(C(N)=O)CC2)c(C(=O)OC)c1C`, the “hERG current change (%, negative = inhibition) at 1uM” value is -10.8%.
With `CCOC(=O)c1sc(=S)n(-c2cc(OC)ccc2OC)c1N`, the “hERG current change (%, negative = inhibition) at 1uM” value was determined as 6.58%.
Turning to `Fc1ccccc1CNc1ccc(Cl)cc1`, the “hERG current change (%, negative = inhibition) at 1uM” value turned out to be 12.8%.
Consider `COc1ccc(/C=C(\NC(=O)c2ccc(C)cc2)C(=O)NCCN2CCOCC2)cc1`, for which the “hERG current change (%, negative = inhibition) at 1uM” value is reported as -33.3%.
On to `COc1cccc(C(=O)NC2CC3CCC(C2)N3Cc2ccccc2)c1` (centres unmarked), for which the “hERG current change (%, negative = inhibition) at 1uM” value was -2.53%.
`O=C(c1ccc(OC2CCN(Cc3ccc(C(F)(F)F)cc3)CC2)cc1)N1CCCCC1`: the “hERG current change (%, negative = inhibition) at 1uM” value is recorded as 6.84%.
On to `COc1cc(NC(=S)NCc2cccnc2)cc(OC)c1`, for which the “hERG current change (%, negative = inhibition) at 1uM” value was 15.1%.
As for `CN1CCN(C(=O)/C(=C/c2cccc([N+](=O)[O-])c2)NC(=O)c2ccccc2)CC1`, the “hERG current change (%, negative = inhibition) at 1uM” value is -46.5%.
As to `COc1ccc(C(=O)N2CCN(c3ccc(F)cc3)CC2)cc1S(=O)(=O)NC1CC1`, the “hERG current change (%, negative = inhibition) at 1uM” value is reported as -17.3%.
With `C=CCn1c(O)c(C(CC)=NCc2ccco2)c(=O)[nH]c1=O`, the “hERG current change (%, negative = inhibition) at 1uM” value is recorded as 2.16%.
With `Cc1onc(-c2ccccc2Cl)c1C(=O)OCc1nnc(-c2ccccc2)o1`, the “hERG current change (%, negative = inhibition) at 1uM” value is reported as 3.84%.
On to `CC[C@]12CCCN3CCc4c(n(c5ccccc45)C(=O)C1)C32` (some centres unmarked), for which the “hERG current change (%, negative = inhibition) at 1uM” value is reported as -50.5%.
For the molecule `COc1cccc(-c2nc(CS(=O)(=O)CC(=O)NCCCN3CCN(C)CC3)c(C)o2)c1`, the “hERG current change (%, negative = inhibition) at 1uM” value turned out to be 11.2%.
Regarding `CC(=O)OC1CC[C@]2(C#N)[C@H]3CC[C@]4(C)[C@H](C5C=CC(=O)O5)CCC4(O)C3CCC2(O)C1` (some centres unmarked), the “hERG current change (%, negative = inhibition) at 1uM” value was 12.9%.
On to `O=C(NCc1ccc(F)cc1)c1c2c(nc3ccccc13)CCN(Cc1ccccc1)C2`, for which the “hERG current change (%, negative = inhibition) at 1uM” value is listed as 0.811%.
For the molecule `Cc1cccc(CN2CCN(Cc3ccc(-n4cccn4)cc3)CC2CCO)n1` (centres unmarked), the “hERG current change (%, negative = inhibition) at 1uM” value is -1.6%.
`COCCN(CC1CCCN(C2Cc3ccccc3C2)C1)C(=O)CSC` (centres unmarked): the “hERG current change (%, negative = inhibition) at 1uM” value is on record as 7.99%.
For `O=C1C2C3C=CC(C3)C2C(=O)N1CCN1CCN(S(=O)(=O)/C=C/c2ccccc2)CC1` (centres unmarked), the “hERG current change (%, negative = inhibition) at 1uM” value is 11%.
As to `CC(=O)N1CCN(CCN=CC2=C(O)CC(c3cccs3)CC2=O)CC1` (centres unmarked), the “hERG current change (%, negative = inhibition) at 1uM” value is 10.4%.
On to `C[C@@H](C(=O)NC1CCN(Cc2ccccc2)CC1)N1C(=O)N2CCc3c([nH]c4ccccc34)[C@@]2(C)C1=O`, for which the “hERG current change (%, negative = inhibition) at 1uM” value is reported as -62.1%.
For the molecule `COc1ccc(C)cc1NC(=O)CCN1CCN(C/C=C/c2ccccc2)CC1`, the “hERG current change (%, negative = inhibition) at 1uM” value was -70.9%.
As to `O=C(/C=C/c1ccccc1)N1CCN(c2ccccn2)CC1`, the “hERG current change (%, negative = inhibition) at 1uM” value is reported as -3.17%.
Take `O=C(Nc1ccc(Cl)cc1)N(CCCN1CCOCC1)Cc1cccs1`: the “hERG current change (%, negative = inhibition) at 1uM” value is -55%.
With `O=C(NCCN1CCOCC1)c1cc2c(=O)n3ccccc3nc2n1Cc1ccccc1`, the “hERG current change (%, negative = inhibition) at 1uM” value is listed as 8.53%.
In the case of `CN(C)CCN(Cc1ccccc1)c1ccccn1.Cl` it was -19.1%; in that of `CN(C(=O)c1ccncc1)c1nnc(-c2cccnc2)s1`, 12.8%.
The value for `COCCCNC(=O)c1cc2c(=O)n3cccc(C)c3nc2n(C(C)C)c1=N` was -46.1%.
As for `Cc1ccc(C(=O)NCCN2C3=NC[C@@H](Cc4ccccc4)N3C[C@H]2Cc2ccc(O)cc2)cc1Br`, the “hERG current change (%, negative = inhibition) at 1uM” value was -4.33%.
With `Cc1ccc(S(=O)(=O)Nc2cccc(C(=O)NCc3ccc(S(N)(=O)=O)cc3)c2)cc1`, the “hERG current change (%, negative = inhibition) at 1uM” value stood at 12.7%.
For the molecule `N#Cc1ccc(-c2ccc(OCC3CNC(=O)O3)cc2)cc1` (centres unmarked), the “hERG current change (%, negative = inhibition) at 1uM” value is 8.74%.
As to `CC(=O)c1ccc(NC(=O)C(C)N(C)CC(=O)Nc2ccccc2Cl)cc1` (centres unmarked), the “hERG current change (%, negative = inhibition) at 1uM” value came to 14.4%.
The value for `O=C(NCCN1CCN(S(=O)(=O)c2ccc([N+](=O)[O-])cc2)CC1)C(=O)Nc1ccccc1` was 2.87%; that for `Cc1c(NC(=O)c2ccc(S(=O)(=O)N3CCOCC3)cc2)cccc1[N+](=O)[O-]` was 7.56%.
In the case of `COc1ccc(NC(=O)NCCCN2CCc3ccccc3C2)cc1`, the “hERG current change (%, negative = inhibition) at 1uM” value was -69.5%.
Turning to `O=C(/C=C/c1ccc(F)cc1)NC(=S)Nc1ccccc1O`, the “hERG current change (%, negative = inhibition) at 1uM” value is 13.6%.
Regarding `O=C(CSc1nnc(-c2ccccn2)n1Cc1ccccc1)Nc1ccc2c(c1)OCO2`, the “hERG current change (%, negative = inhibition) at 1uM” value is recorded as 7.03%.
As to `Cn1cccc1C(=O)NC1CCCCC1`, the “hERG current change (%, negative = inhibition) at 1uM” value stood at 5.24%.
For the molecule `COc1cc(-c2nc3cnccc3n2C)cc(OC)c1OC`, the “hERG current change (%, negative = inhibition) at 1uM” value was 2.44%.

(Values after publication PMC4336329 (PLoS ONE, 2015).)
